From PubChem BioAssay
In the library only some 1.6% were active in any assay of this set; here they are far more common.
KCNQ2 pot = KCNQ2 (rat) channel potentiation | 310,000 tested, 0.54% active | AID 2239 | CHO-K1 KCNQ2, FluxOR thallium flux fluorescence; hits give high values | B-score at 10 µM;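 active means fluorescence ratio B-score at least 3 SD of library B-scores, with initial fluorescence B-score within 3 of them, cut at about 5.3 in these data; same plate scores as AID 2156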;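 further: B-score of peak minus minimum over baseline fluorescence ratio after K+ and Tl+ stimulus; positive B-score means potentiation of KCNQ2 with more thallium influx and brighter signal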
KCNQ2 block = blocks the rat KCNQ2 potassium channel; O88943; CHO-K1 KCNQ2, FluxOR thallium flux, 20 min; hits give low values; B-score at 10 µM; 310,000 tested, 1.1% active; AID 2156;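 active means fluorescence ratio B-score at most minus 3 library SDs, with starting brightness B-score within 2 library SDs, cut at about -5.5 in these data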
Kir21 confirm = confirmation of mouse Kir2.1 potassium channel inhibitors; shares compounds with KCNQ2 pot; Kir2.1-expressing cells, FluxOR thallium flux fluorescence; hits give low values; Tl flux remaining, % of negative control (hits give low values), % at 10 µM; 2,300 tested, 41% active; AID 2032;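 active means Primary-screen hit whose thallium flux fell at least 3 control SD below untreated wells in both duplicates, with normal baseline fluorescence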
HEK293 Tl flux = alters thallium flux in parental HEK293 cells, Kir2.1 counter-screen; FluxOR thallium flux fluorescence; 0% = unstimulated blank wells; shares compounds with KCNQ2 pot; FluxOR signal as % of negative control (100 = no effect), % at 10 µM; 2,300 tested, 19% active; AID 2105;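 active means dye signal at least 3 control SD above or below untreated wells in both duplicates, raw fluorescence within 3, either direction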;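 further: percent is based on the flux ratio of peak minus minimum fluorescence over baseline F0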
CHO-K1 Tl ctr = counter-screen for KCNQ2 potentiators: effect in parental CHO-K1 cells; shares compounds with KCNQ2 pot; FluxOR thallium flux fluorescence; zero = vehicle mean+3SD, 100% = vehicle-minus-blank window; activity increase over 3SD of controls, % at 10 µM; 1,200 tested, 43% active;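 active means signal rise of at least 3 SD above the untreated control mean, in both duplicate wells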;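 further: counter screen of KCNQ2 potentiator hits so any rise reflects channel-independent effects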
KCNQ1 sel pot = human KCNQ1 counter-target activity of KCNQ2 potentiators; AID 2283; CHO KCNQ1 stable, FluxOR thallium flux fluorescence; beyond 3SD, as % of vehicle-control signal; activation over 3SD threshold, % at 10 µM; shares compounds with KCNQ2 pot; 1,200 tested, 28% active;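 active means fluorescence ratio rise of at least 3 SD of vehicle wells above their mean, in both replicate wells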
KCNQ2 pot conf = confirmation of rat KCNQ2 potassium channel potentiators; shares compounds with KCNQ2 pot; CHO-KCNQ2 cells, FluxOR thallium flux fluorescence; 1,200 tested, 68% active; potentiation, less the hit threshold, % at 10 µM;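 active means fluorescence ratio rising 3 SD or more over the vehicle control mean in both replicates, plus primary screen hit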;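 further: peak minus minimum thallium fluorescence divided by baseline after K/Tl stimulus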
Kir21 spec = tests whether KCNQ2 potentiators also affect mouse Kir2.1 | shares compounds with KCNQ2 pot | HEK293 Kir2.1, FluxOR thallium flux fluorescence | activity over 3SD threshold, % at 10 µM | 1,200 tested, 2% active | AID 2345;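 active means fluorescence ratio rise of at least 3 SD above the vehicle-control mean, seen in both replicates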
KCNQ2 W236L MoA = KCNQ2 potentiators acting on retigabine-insensitive rat KCNQ2 W236L mutant; 940 tested, 10% active; current increase over 3SD of negative controls (%), hits give high values, % at 25 µM; CHO KCNQ2-W236L, automated patch clamp current; shares compounds with KCNQ2 pot;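 active means current increase at least 3 SD of the untreated controls above them in both duplicate recordings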
Target sequence (O88943 whole entry W236L, looked up): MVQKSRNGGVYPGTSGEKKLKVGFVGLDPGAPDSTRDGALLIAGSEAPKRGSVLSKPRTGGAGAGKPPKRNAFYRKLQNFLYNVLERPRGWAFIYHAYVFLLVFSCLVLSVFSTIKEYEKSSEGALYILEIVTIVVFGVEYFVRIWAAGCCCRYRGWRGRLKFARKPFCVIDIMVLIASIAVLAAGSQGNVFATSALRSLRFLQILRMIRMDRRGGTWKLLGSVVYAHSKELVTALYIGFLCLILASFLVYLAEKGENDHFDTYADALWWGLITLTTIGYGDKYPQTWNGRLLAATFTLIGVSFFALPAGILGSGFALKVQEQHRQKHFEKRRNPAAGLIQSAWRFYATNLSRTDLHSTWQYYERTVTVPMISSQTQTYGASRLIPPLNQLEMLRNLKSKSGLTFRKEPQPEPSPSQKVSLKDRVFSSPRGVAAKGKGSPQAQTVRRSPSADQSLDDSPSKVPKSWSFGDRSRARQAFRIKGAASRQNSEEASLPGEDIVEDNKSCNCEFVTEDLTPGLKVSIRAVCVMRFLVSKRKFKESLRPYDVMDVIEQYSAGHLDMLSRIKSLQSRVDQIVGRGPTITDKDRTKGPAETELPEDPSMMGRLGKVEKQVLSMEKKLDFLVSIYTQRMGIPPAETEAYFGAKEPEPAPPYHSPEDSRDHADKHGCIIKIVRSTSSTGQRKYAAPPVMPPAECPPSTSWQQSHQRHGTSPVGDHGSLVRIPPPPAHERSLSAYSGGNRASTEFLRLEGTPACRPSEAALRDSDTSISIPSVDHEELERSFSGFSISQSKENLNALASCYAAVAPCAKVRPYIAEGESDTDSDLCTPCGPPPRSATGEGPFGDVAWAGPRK
Numbers stand for hits; . = inactive; / = no result given.

SMILES | KCNQ2 pot | KCNQ2 block | Kir21 confirm | HEK293 Tl flux | others
NC(=NCCc1c[nH]c2ccccc12)NC(=O)c1ccc(F)cc1 | . | . | 34% | .
Cc1ccc(C)c(S(=O)(=O)NCCN2CCOCC2)c1 | / | . | / | /
Cc1cc(C)c(C(=O)C2OC(=O)C(C)(C)C(=O)C2(C)C)c(C)c1 (stereo not given) | 10 | . | . | . | CHO-K1 Tl ctr=6.5;KCNQ1 sel pot=.;KCNQ2 pot conf=2.7;Kir21 spec=.;KCNQ2 W236L MoA=.
COc1ccc(CN(C)C(=O)c2ccc(COc3ccccc3)cc2)c(OC)c1 | / | . | / | /
O=C(c1cccnc1)N1CCC(Oc2ccc(C(=O)N3CCCC(O)C3)cc2)CC1 (stereo not given) | / | . | / | /
CC(C)c1ccc(NC(=O)Cn2c(=O)oc3cccnc32)cc1 | / | . | / | /
O=c1c2cc(Br)ccc2nc(-c2cccc(C(F)(F)F)c2)n1O | 28 | . | . | 611% | CHO-K1 Tl ctr=.;KCNQ1 sel pot=.;KCNQ2 pot conf=92;Kir21 spec=14;KCNQ2 W236L MoA=.
COc1ccccc1NCC(O)Cn1c2ccccc2c2ccccc21 (stereo not given) | . | . | / | /
COc1ccc([N+](=O)[O-])cc1N(CC(=O)N1CCCC1)S(C)(=O)=O | / | . | / | /
CC(C)N(C(C)C)S(=O)(=O)c1ccc(NC(=O)c2cnccn2)cc1 | . | . | / | /
CN1CCN(CC(O)COc2ccc(Cl)cc2)CC1 (stereo not given) | . | . | / | /
O=[N+]([O-])c1c(Nc2ccc(O)cc2)cc(Cl)c2nonc12 | . | -10 | 66% | .
CCC(O)(CC)C(=O)N(Nc1ccc(C)cc1)c1ccc(C)cc1 | 5.58 | . | . | . | CHO-K1 Tl ctr=.;KCNQ1 sel pot=.;KCNQ2 pot conf=.;Kir21 spec=.;KCNQ2 W236L MoA=37.1%
CC(C)(Oc1ccc(Cl)cc1)C(=O)O | . | . | / | /
CN(C)CC(CCCCC(CN(C)C)C(=O)c1ccccc1)C(=O)c1ccccc1 (stereo not given) | / | . | / | /
CCC(=O)N(CC)c1nc(-c2ccc(OC)cc2)cs1 | . | . | . | .
O=c1c2ccc(Cl)cc2nc(-c2ccc([N+](=O)[O-])cc2)n1O | 14 | . | . | 304% | CHO-K1 Tl ctr=5.3;KCNQ1 sel pot=.;KCNQ2 pot conf=42;Kir21 spec=.;KCNQ2 W236L MoA=.
O=C(CCC1CCCCC1)Nc1ccccc1O | . | . | / | /
O=C(NCCCCc1ccccc1)Nc1cccc(F)c1 | 13 | . | . | . | CHO-K1 Tl ctr=.;KCNQ1 sel pot=.;KCNQ2 pot conf=27;Kir21 spec=.;KCNQ2 W236L MoA=.
Cc1ccc(-n2c(SCC(=O)NCc3ccco3)nc3c(sc4ccccc43)c2=O)cc1 | . | . | / | /
C/C(=N\Nc1ccc(Cl)cc1)c1c(O)cc(C)oc1=O | . | . | / | /
Clc1ccc(-n2cnnn2)cc1 | . | . | / | /
Cc1cccc(N2CCN(C(=O)CNC(=O)c3cccc([N+](=O)[O-])c3)CC2)c1C | / | . | . | .
OC(CNCC1(N2CCCCC2)CCCCC1)COc1ccc(Cl)cc1Cl (stereo not given) | . | . | 50.0% | 75.0%
CCSc1nnc(NC(=O)CC(C)C)s1 | . | . | . | .
CC(C)c1nnc(SCC(=O)NCCC2=CCCCC2)n1N | 5.9 | . | . | . | CHO-K1 Tl ctr=.;KCNQ1 sel pot=2.2;KCNQ2 pot conf=24;Kir21 spec=.;KCNQ2 W236L MoA=2.6%
CCOc1ccc(Cl)cc1CNCCCSc1nc(C)cc(C)n1 | . | . | 52% | .
Cc1ccc(C(=O)NCC(c2ccco2)N2CCOCC2)cc1 (stereo not given) | . | . | / | /
CCN(CC)CCNC(=O)c1ccc(NC(=O)c2cn(-c3ccc(F)cc3)nc2-c2cccc(OC)c2)cc1 | / | . | / | /
